PubChem BioAssay (NCATS)
Records with an inconclusive call do not appear. Entries that show only a call come without a potency. Active and inactive are the calls of the source. Unless noted, calls come from the whole dose curve; as a rule, active = well fitted curve in the direction sought with a large enough effect; inconclusive = small, poorly fitted or top-dose-only effect, or another doubt; inactive = no such curve, though single readings can be large; an effect the other way counts as inactive or inconclusive.

Experiments:
[1] = qHTS assay for measurement of the activity of small molecule inhibitors on Zika virus induced Caspase-3 activity in human astrocytoma cells (AID 1224859)
How it was run: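 In SNB-19 cells plated at 250 cells/well and grown 16-20 h, compounds were applied 1 h before ZIKV (2 FFU/cell). Six hours later caspase-3/7 luminescence was recorded.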

[2] = qHTS assay to identify small molecule inhibitors of chordoma cells - UCH-1 (AID 1259355); note: nearly all actives have a fitted effect of over 55% in size; note: potency is the fitted concentration of half-maximal effect; series mostly up to about 46 µM
How it was run: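 800 cells/well, overnight attach; compounds pinned at 15 concs, then auranofin/camptothecin/doxorubicin/rubitecan/topotecan combo added; 48hr 37 C, 5% CO2; CellTiter-Glo, 30min RT, luminescence.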

[3] = qHTS assay to identify small molecule inhibitors of chordoma cells - UCH-2 (AID 1259356); note: potency is the fitted concentration of half-maximal effect
[4] = P-glycoprotein substrates identified in KB-8-5-11 adenocarcinoma cell line, qHTS therapeutic library screen (AID 1346987); note: nearly all actives have a fitted effect of over 65% in size; note: potency is the fitted concentration of half-maximal effect
How it was run: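 In this qHTS, P-gp-rich KB-8-5-11 cells received library compounds across a concentration range. Viability was quantified by luminescence after 72 h at 37 degree C.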

[5] = Natriuretic polypeptide receptor (hNpr1) antagonism - Pilot counterscreen GloSensor control cell line (AID 1347045; calls by dose curve; note: potency is the fitted concentration of half-maximal effect)
How it was run: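 HEK293 cGMP-sensor cells; 2% GloSensor reagent 2 h RT; LOPAC compounds in 1:5 titrations 30-50 min; 50 uM SNP 20 min; luminescence pre-read and post-read.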

[6] = target: Atrial natriuretic peptide receptor 1 (Homo sapiens) (UniProt P16066); assay: Natriuretic polypeptide receptor (hNpr1) antagonism - Pilot screen (AID 1347049; calls by dose curve;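 note: HEK293 cells with hNpr1 and GloSensor cGMP luciferase stimulated by 0.1 nM hNppA; agonist-evoked cGMP luminescence read 20 min after hNppA addition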; note: potency is the fitted concentration of half-maximal effect)
Sequence of Atrial natriuretic peptide receptor 1 (Homo sapiens) (P16066 whole entry, looked up): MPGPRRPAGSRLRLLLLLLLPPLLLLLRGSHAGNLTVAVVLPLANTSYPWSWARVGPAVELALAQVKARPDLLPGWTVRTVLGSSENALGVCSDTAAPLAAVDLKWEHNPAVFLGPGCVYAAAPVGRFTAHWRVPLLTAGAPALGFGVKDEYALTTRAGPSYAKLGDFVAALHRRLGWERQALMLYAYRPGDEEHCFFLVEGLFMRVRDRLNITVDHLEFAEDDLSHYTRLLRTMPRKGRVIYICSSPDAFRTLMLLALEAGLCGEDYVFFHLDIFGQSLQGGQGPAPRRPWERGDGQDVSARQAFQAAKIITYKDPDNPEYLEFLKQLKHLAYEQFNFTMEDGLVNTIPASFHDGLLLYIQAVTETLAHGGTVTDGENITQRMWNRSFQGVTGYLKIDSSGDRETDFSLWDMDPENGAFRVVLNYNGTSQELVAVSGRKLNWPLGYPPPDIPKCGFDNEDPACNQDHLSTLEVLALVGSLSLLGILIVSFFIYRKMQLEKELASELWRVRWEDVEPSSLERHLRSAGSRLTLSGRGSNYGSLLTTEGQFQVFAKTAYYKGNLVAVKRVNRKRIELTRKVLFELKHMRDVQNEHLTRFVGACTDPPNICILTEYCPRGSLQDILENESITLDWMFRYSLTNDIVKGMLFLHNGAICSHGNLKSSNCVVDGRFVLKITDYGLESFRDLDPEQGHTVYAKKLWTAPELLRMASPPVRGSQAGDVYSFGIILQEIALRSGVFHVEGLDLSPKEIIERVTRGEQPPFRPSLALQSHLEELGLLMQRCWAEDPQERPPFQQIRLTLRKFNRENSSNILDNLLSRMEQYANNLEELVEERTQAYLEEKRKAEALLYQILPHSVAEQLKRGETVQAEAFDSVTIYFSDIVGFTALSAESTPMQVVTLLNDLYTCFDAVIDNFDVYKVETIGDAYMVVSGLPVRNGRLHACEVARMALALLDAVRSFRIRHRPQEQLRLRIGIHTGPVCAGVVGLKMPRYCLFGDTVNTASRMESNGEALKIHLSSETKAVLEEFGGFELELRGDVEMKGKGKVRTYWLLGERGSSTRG
How it was run: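 Receptor antagonism read as cGMP-dependent luminescence in hNpr1/pGS-40F HEK293 cells: pre-read after 30 min compound exposure, post-read 20 min after hNppA agonist at 0.1 nM final, all at room temperature, protected from light; A-71915 titration as control.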

Structure (SMILES) | outcome [1] | Potency [2] | Potency [3] | Potency [4] | Potency [5] | Potency [6]
Cc1ccc(Cl)c(Nc2ccccc2C(=O)O)c1Cl | inactive | inactive | inactive | inactive | inactive | inactive
CCN(CC)CC(=O)Nc1c(C)cccc1C | inactive | inactive | inactive | inactive | inactive | inactive
NC(=O)c1ncn([C@@H]2O[C@H](CO)[C@@H](O)[C@H]2O)c1O | inactive | inactive | inactive | inactive | inactive | inactive
CO[C@@]1(NC(=O)CSCC#N)C(=O)N2C(C(=O)O)=C(CSc3nnnn3C)CS[C@@H]21 | inactive | inactive | inactive | inactive | inactive | inactive
NC(Cc1ccc(Cl)cc1)C(=O)O (configuration not stated) | inactive | inactive | inactive | inactive | inactive | inactive
CN(C)C(=O)Oc1ccc[n+](C)c1 | inactive | inactive | inactive |  | inactive | inactive
COCC(=O)O[C@]1(CCN(C)CCCc2nc3ccccc3[nH]2)CCc2cc(F)ccc2[C@@H]1C(C)C | inactive | 31.6 µM (active) | 14.6 µM (active) |  | 26.1 µM (active) | inactive
O=C(O)CN(CCN(CC(=O)O)CC(=O)O)CCN(CC(=O)O)CC(=O)O | inactive | inactive | inactive |  | inactive | inactive
CCN(CC)CCOCCOC(=O)C1(c2ccccc2)CCCC1 | inactive | inactive | inactive |  | inactive | inactive
CCNC(=O)N1CCN(CCCC(c2ccc(F)cc2)c2ccc(F)cc2)CC1 | inactive | inactive | inactive |  | 11.7 µM (active) | 
C[N+](C)(C)CCCCCCCCCC[N+](C)(C)C | inactive | inactive | inactive |  | inactive | inactive
CCOC(=O)c1cnc2c(cnn2CC)c1NN=C(C)C | inactive | inactive | inactive |  | inactive | inactive
NC(N)=N/N=C/c1c(Cl)cccc1Cl | inactive | inactive | inactive |  | inactive | inactive
Cc1ccc(/C(=C\CN2CCCC2)c2ccccn2)cc1 | inactive | inactive | inactive |  | inactive | inactive
OC(CCN1CCCCC1)(c1ccccc1)C1CCCCC1 (configuration not stated) | inactive | inactive | inactive | inactive |  | inactive
OCCN1CCN(CC/C=C2/c3ccccc3Sc3ccc(C(F)(F)F)cc32)CC1 | inactive | inactive | inactive | 18.4 µM (active) |  | inactive
C[n+]1cc2c3c(ccc2c2ccc4cc5c(cc4c21)OCO5)OCO3 | inactive | 12.6 µM (active) | 13 µM (active) |  | 2.07 µM (active) | 4.78 µM (active)
CCO/C([O-])=N/c1c[n+](N2CCOCC2)no1 | inactive | inactive | inactive |  | inactive | inactive
c1cc(CN2CCCCC2)cc(OCCCNc2nc3ccccc3s2)c1 | inactive | inactive | inactive | 14.6 µM (active) |  | inactive
COCCOC(=O)C1=C(C)NC(C)=C(C(=O)OC(C)C)C1c1cccc([N+](=O)[O-])c1 (configuration not stated) | inactive | inactive | inactive |  | inactive | inactive
Cc1nc2c([nH]1)c(=O)n(C)c(=O)n2Cc1ccco1 | inactive | inactive | inactive |  | inactive | inactive
CCN1CCC[C@H]1CNC(=O)c1c(O)c(Cl)cc(Cl)c1OC | inactive | inactive | inactive |  | inactive | inactive
CC1=NS(=O)(=O)c2cc(Cl)ccc2N1 | inactive | inactive | inactive |  | inactive | inactive

Structure (SMILES) | outcome [1] | Potency [2] | Potency [3] | Potency [4] | Potency [5] | Potency [6]
CC(C(=O)O)c1ccc(CC2CCCC2=O)cc1 (configuration not stated) | inactive | inactive | inactive |  | inactive | inactive
CN1CCN(C2=Nc3ccccc3Oc3ccc(Cl)cc32)CC1 | inactive | inactive | inactive |  | inactive | 
CCCNC(C)C(=O)Nc1ccccc1C (configuration not stated) | inactive | inactive | inactive |  | inactive | inactive
C[C@H](CS)C(=O)N1CCC[C@H]1C(=O)O | inactive | inactive | inactive |  | inactive | inactive
O=C1CC2(CCCC2)CC(=O)N1CCCCN1CCN(c2ncccn2)CC1 | inactive | inactive | inactive |  | inactive | inactive
O=C(O)CCCCCCCC(=O)O | inactive | inactive | inactive |  | inactive | inactive
CC(=O)[C@]1(O)Cc2c(O)c3c(c(O)c2[C@@H](O[C@H]2C[C@H](N)[C@H](O)[C@H](C)O2)C1)C(=O)c1ccccc1C3=O | inactive | 0.794 µM (active) | 1.16 µM (active) | 4.11 µM (active) |  | inactive
c1ccc2c(c1)CCCC2C1=NCCN1 (configuration not stated) | inactive | inactive | inactive |  | inactive | inactive
CC(C)NCC(O)c1cc(O)cc(O)c1 (configuration not stated) | inactive | inactive | inactive |  | inactive | inactive
O=C1NCN(c2ccccc2)C12CCN(CCCC(c1ccc(F)cc1)c1ccc(F)cc1)CC2 | inactive | 31.6 µM (active) | 25.9 µM (active) | 14.6 µM (active) |  | inactive
CCCCCN(CCCCC)C(=O)C(CCC(=O)O)NC(=O)c1ccc(Cl)c(Cl)c1 (configuration not stated) | inactive | inactive | inactive |  | inactive | inactive
CCn1ccnc1CC1COc2ccccc2O1 (configuration not stated) | inactive | inactive | inactive |  | inactive | inactive
C[C@]12CC[C@@H]3c4ccc(O)cc4C[C@@H](CCCCCCCCCS(=O)CCCC(F)(F)C(F)(F)F)[C@H]3[C@@H]1CC[C@@H]2O (some centres not stated) | inactive | inactive | inactive |  | inactive | inactive
COCCc1ccc(OCC(O)CNC(C)C)cc1 (configuration not stated) | inactive | inactive | inactive |  | inactive | inactive
CCn1nc(C(=O)O)c(=O)c2cc3c(cc21)OCO3 | inactive | inactive | inactive |  | inactive | inactive
COc1ccc2c(c1OC)C(=O)O[C@@H]2[C@H]1c2c(cc3c(c2OC)OCO3)CCN1C | inactive | inactive | inactive |  | inactive | inactive
NC1=NCC2c3ccccc3Cc3ccccc3N12 (configuration not stated) | inactive | inactive | inactive |  | inactive | inactive
CN(C)C(=O)Oc1cccc([N+](C)(C)C)c1 | inactive | inactive | inactive | inactive |  | inactive
NC(N)=NC(=O)Cc1c(Cl)cccc1Cl | inactive | inactive | inactive |  | inactive | inactive
N[C@@H](COP(=O)(O)O)C(=O)O | inactive | inactive | inactive |  | inactive | inactive
C[N+](C)(C)CCOC(N)=O | inactive | inactive | inactive |  | inactive | inactive
O=C(O)CN(CCOCCOCCN(CC(=O)O)CC(=O)O)CC(=O)O | inactive | inactive | inactive |  | inactive | inactive
COc1cc(Cc2cnc(N)nc2N)cc(OC)c1OC | inactive | inactive | inactive |  | inactive | inactive

Structure (SMILES) | outcome [1] | Potency [2] | Potency [3] | Potency [4] | Potency [5] | Potency [6]
CCCCNC(=O)NS(=O)(=O)c1ccc(C)cc1 | inactive | inactive | inactive |  | inactive | inactive
CCCCCCCC/C=C\CCCCCCCC(=O)NCc1ccc(O)c(OC)c1 | inactive | inactive |  | inactive | inactive | inactive
CC(C)(C)c1ccc(C(=O)CCCN2CCC(OC(c3ccccc3)c3ccccc3)CC2)cc1 | inactive | 15.8 µM (active) |  | 20.6 µM (active) |  | inactive
CN(C)CC[C@@H](c1ccc(Br)cc1)c1ccccn1 | inactive | inactive | inactive |  | inactive | inactive
COC(=O)C1=C(C)NC(C)=C(C(=O)OC(C)(C)CN(C)CCC(c2ccccc2)c2ccccc2)C1c1cccc([N+](=O)[O-])c1 (configuration not stated) | inactive | inactive | inactive |  |  | inactive
CCCCOCCOCCOCc1cc2c(cc1CCC)OCO2 | inactive | inactive |  | inactive |  | 
O=C(CCCN1CCC(O)(c2cccc(C(F)(F)F)c2)CC1)c1ccc(F)cc1 | inactive | inactive | inactive |  |  | inactive
COc1cc2c(cc1OC)-c1cc(=Nc3c(C)cc(C)cc3C)n(C)c(=O)n1CC2 | inactive | 25.1 µM (active) |  | 25.9 µM (active) | inactive | inactive
Nc1nc(N)c2nc(-c3ccccc3)c(N)nc2n1 | inactive | inactive |  | inactive | inactive | inactive
COc1ccc(CN(CCN(C)C)c2ccccn2)cc1 | inactive | inactive |  | inactive | inactive | 
CN(C)C/C=C(/c1ccc(Br)cc1)c1cccnc1 | inactive | inactive | inactive |  | inactive | inactive
CC(N=C(NC#N)Nc1ccncc1)C(C)(C)C (configuration not stated) | inactive | inactive |  | inactive | inactive | inactive
CNC1(C)C2CCC(C2)C1(C)C (configuration not stated) | inactive | inactive | inactive |  | inactive | inactive
C#CCN(C)CCCOc1ccc(Cl)cc1Cl | inactive | inactive | inactive |  | inactive | inactive
COC(=O)[C@H]1[C@H]2C[C@@H]3c4[nH]c5cc(OC)ccc5c4CCN3C[C@H]2C[C@@H](OC(=O)c2cc(OC)c(OC)c(OC)c2)[C@@H]1OC | inactive | inactive |  | inactive | inactive | inactive
CN(C(=O)CCCOc1ccc2[nH]c(=O)ccc2c1)C1CCCCC1 | inactive | inactive | inactive |  | inactive | inactive
CNCCCN1c2ccccc2CCc2ccccc21 | inactive | inactive | inactive |  | inactive | inactive
CCCCNc1ccc(C(=O)OCCN(C)C)cc1 | inactive | inactive | inactive |  | inactive | inactive
Cc1nc2ccccn2c(=O)c1CCN1CCC(C(=O)c2ccc(F)cc2)CC1 | inactive | inactive | inactive |  | inactive | inactive
O=C(CCNNC(=O)c1ccncc1)NCc1ccccc1 | inactive | inactive | inactive |  | inactive | inactive
CN(C)CC/C=C1\c2ccccc2COc2ccccc21 | inactive | inactive | inactive |  | inactive | inactive
CC(C)(C)NCC(O)c1cc(O)cc(O)c1 (configuration not stated) | inactive | inactive | inactive |  | inactive | inactive
